Results from article PMC6753376.

How the values were obtained:
[1] = molecular target: 26S proteasome regulatory subunit RPN9 (UniProt Q04062); experiment: cross-link between two proteins; cross-linking mass spectrometry
[2] = molecular target: 26S proteasome regulatory subunit 8 homolog (UniProt Q01939); experiment: as above
[3] = molecular target: 26S proteasome regulatory subunit RPN6 (UniProt Q12377); experiment: as above
[4] = molecular target: 26S proteasome regulatory subunit RPN7 (UniProt Q06103); experiment: as above
[5] = molecular target: 26S proteasome regulatory subunit RPN8 (UniProt Q08723); experiment: as above
[6] = molecular target: 26S proteasome regulatory subunit 4 homolog (UniProt P40327); experiment: as above
[7] = molecular target: 26S proteasome regulatory subunit 7 homolog (UniProt P33299); experiment: as above
[8] = molecular target: 26S proteasome regulatory subunit RPN1 (UniProt P38764); experiment: as above
[9] = molecular target: Probable 26S proteasome regulatory subunit p28 (UniProt P50086); experiment: as above
[10] = molecular target: Ubiquitin C-terminal hydrolase RPN11 (UniProt P43588); experiment: as above
[11] = molecular target: 26S proteasome regulatory subunit 6B homolog (UniProt P33298); experiment: as above
[12] = molecular target: 26S proteasome regulatory subunit RPN5 (UniProt Q12250); experiment: as above
[13] = molecular target: 26S proteasome subunit RPT4 (UniProt P53549); experiment: as above
[14] = molecular target: Ubiquitin carboxyl-terminal hydrolase 6 (UniProt P43593); experiment: as above
[15] = molecular target: Proteasome subunit alpha type-4 (UniProt P40303); experiment: as above
[16] = molecular target: Proteasome subunit alpha type-6 (UniProt P40302); experiment: as above
[17] = molecular target: Proteasome subunit beta type-5 (UniProt P30656); experiment: as above
[18] = molecular target: Proteasome subunit beta type-7 (UniProt P30657); experiment: as above
[19] = molecular target: 26S proteasome subunit RPT4 (UniProt P53549); experiment: cross-link between two proteins; affinity purification or IP with mass spectrometry; cross-linking mass spectrometry
[20] = molecular target: Proteasome subunit beta type-1 (UniProt P38624); experiment: cross-link between two proteins; cross-linking mass spectrometry
[21] = molecular target: Proteasome subunit alpha type-1 (UniProt P21243); experiment: as above

Measured: listed as a hit

26S proteasome regulatory subunit RPN12, P32496
yes: [1]

Probable 26S proteasome regulatory subunit p28, P50086
yes: [2] | [3]

26S proteasome regulatory subunit 8 homolog, Q01939
yes: [3] | [4] | [5]

26S proteasome regulatory subunit 6B homolog, P33298
yes: [6] | [7] | [8] | [3] | [5] | [9] | [10]

26S proteasome regulatory subunit 6A, P33297
yes: [11] | [2] | [12] | [5]

Ubiquitin C-terminal hydrolase RPN11, P43588
yes: [1]

26S proteasome regulatory subunit 4 homolog, P40327
yes: [13] | [14]

26S proteasome regulatory subunit RPN2, P32565
yes: [11] | [7] | [8] | [3] | [5] | [10]

Proteasome subunit alpha type-5, P32379
yes: [7]

26S proteasome regulatory subunit 7 homolog, P33299
yes: [2] | [8] | [4] | [5] | [13] | [15] | [14]

Proteasome subunit beta type-6, P23724
yes: [16] | [17] | [18]

Proteasome subunit alpha type-4, P40303
yes: [6] | [2]

Heat shock protein SSA1, P10591
yes: [19]

Proteasome subunit alpha type-1, P21243
yes: [11] | [12] | [13] | [20] | [18]

26S proteasome regulatory subunit RPN1, P38764
yes: [6] | [2] | [4] | [5] | [13] | [10] | [14]

Proteasome subunit alpha type-2, P23639
yes: [11] | [2] | [3]

Proteasome subunit beta type-4, P22141
yes: [17]

Probable proteasome subunit alpha type-7, P21242
yes: [12] | [13] | [21]

Proteasome subunit alpha type-3, P23638
yes: [6] | [2] | [3] | [4] | [15]

26S proteasome subunit RPT4, P53549
yes: [2] | [12] | [5] | [1]

26S proteasome regulatory subunit RPN10, P38886
yes: [10]
